# High-throughput results from PubChem BioAssay.
# This is one part of a sample in which hits are shown more often than they occur.
# Cycloheximide cs: counter-screen hit for Shiga toxin inhibitors, cycloheximide; hit rate 12% among 300,000; cell reporter, cycloheximide protein synthesis inhibition counterscreen; max response, %; in the data active = max response mostly above about 13%, no sharp cut-off; inactive = mostly below about 14%; note: read at 38.3 µM for the half of the compounds with a filed dose; 0% is about no effect
# LASV entry inh: blocks Lassa virus binding to or entry into cells. Lassa virus pseudotype entry inhibition, cell reporter. Potency, µM (highest dose often 37.9 µM), inactives show at the top dose activity change, negative = inhibition, actives largely listed as inhibitors. hit rate 1.2% among 300,000. AID 540256; calls by dose curve; tested in HEK293 cells; note: potency is the fitted concentration of half-maximal effect; % is set by controls: 0 for no effect and ±100 for the full control effect; nearly all actives have a fitted effect of over 50% in size
# VACV mCherry inh: inhibitors of vaccinia virus infection (mCherry reporter signal); Vaccinia virus mCherry reporter infection, fluorescence; Potency, µM (series often up to 36.5 µM), for inactives: at the top dose activity change, negative = inhibition, hits mostly inhibitors; hit rate 0.63% among 310,000; AID 720579; calls by dose curve; tested in A549 cells; note: potency is the fitted concentration of half-maximal effect; % is set by controls: 0 for no effect and ±100 for the full control effect; nearly all actives have a fitted effect of over 35% in size
# VACV Venus inh: vaccinia inhibition (Venus reporter); Potency, µM (highest dose often 36.5 µM), for inactives: top-dose activity change, negative = inhibition, usual class: inhibitors; Vaccinia virus Venus reporter expression, fluorescence; hit rate 0.46% among 330,000; calls by dose curve; tested in A549 cells; note: potency is the fitted concentration of half-maximal effect; % is set by controls: 0 for no effect and ±100 for the full control effect; nearly all actives have a fitted effect of over 30% in size
# Shiga toxin inh: Shiga toxin inhibition; Vero cells, Shiga toxin protein synthesis inhibition reporter; inhibition, % at 38.7 µM; hit rate 9.2% among 290,000; in the data active = inhibition mostly above about 28%, no sharp cut-off; inactive = mostly below about 43%; note: 0% is about no effect
# Marburg entry inh: blocks Marburg virus binding to or entry into cells | Marburg virus pseudotyped entry inhibition, cell reporter | Potency, µM (series often up to 37.8 µM), inactives show top-dose activity change, negative = inhibition, actives largely listed as inhibitors | hit rate 1.8% among 300,000 | AID 540276; calls by dose curve; tested in HEK293 cells; note: potency is the fitted concentration of half-maximal effect; % is set by controls: 0 for no effect and ±100 for the full control effect
# The depositor's hits bear a star; i = inactive; ? = inconclusive; . = no result given; [ ] = dose if it differs, or a comment.
SMILES,Cycloheximide cs,LASV entry inh,VACV mCherry inh,VACV Venus inh,Shiga toxin inh,Marburg entry inh
NNC(=O)c1ccc(CN2CCCCC2)o1,-3,2%,i,10%,-23,4%
Cc1ccc2nc(NC(=O)C3CCCN(S(=O)(=O)c4cccnc4)C3)sc2c1 (stereo unspecified),1,.,.,.,-24,-2%
Cc1onc(-c2ccccc2)c1C(=O)NCCN1Cc2ccccc2OC(c2ccsc2)C1 (stereo unspecified),.,.,-1%,-9%,.,.
COc1ccc(N=Cc2c(O)n(C)c(=O)n(C)c2=O)cc1,25,.,.,.,29,.
COc1cc2c(cc1OC)CN(C(=O)Cc1c(F)cccc1Cl)CC2,-2,-10%,i,-6%,-11,-8%[46.1 µM]
Cc1ccc(NC(=O)C2Cc3ccccc3CN2C(=O)c2ccccc2)cc1Cl (stereo unspecified),18*,-17%,-7%,-13%,3,?
COc1ccccc1Oc1ccc(N/C=C/C(=O)C(C)(C)C)cc1,14,1%[46.1 µM],-24%,-14%,45,13%[46.1 µM]
O=C(Cc1cccs1)Nc1ccc(-c2nc3ccccc3[nH]2)cc1,37*,?,-27%,-24%,131*,?
CCc1ccc(N2C(=O)NC(=O)/C(=C/c3cccn3CCOc3ccc(C(C)CC)cc3)C2=O)cc1 (stereo unspecified),77*,.,.,.,121*,1%
CCN(CC)C(=S)SCC(=O)c1ccccc1,62*,?,.,.,68*,?
CCOc1ccc(NC(=O)Nc2cc(C)ccc2F)cc1,34*,-1%,.,.,54*,2%
Cc1cc(C)c(NC(=O)c2ccc3nccnc3c2)c(C)c1,.,4%,-5%,7%,.,0%[46.1 µM]
CCC(C)(C)NC(=O)CCCSc1nc2ccccc2s1,61*,?,-22%,-19%,118*,-21%[46.1 µM]
O=C(NCCc1ccccc1)C(c1cccs1)N(C(=O)CCl)c1ccc(Cl)cc1 (stereo unspecified),-4,18µM*,?,?,-19,?
Cc1ccc(-n2nnnc2SCC(=O)Nc2ccc(N3CCN(C)CC3)cc2)c(C)c1,-1,.,.,.,-11,.
CCc1nnc(NS(=O)(=O)c2ccc(NC(=O)c3ccc(S(=O)(=O)N(CC)CC)cc3)cc2)s1,-2,?,-25%,-9%,-5,10%[46.1 µM]
N#Cc1ccccc1CSc1nc(N)cc(N)n1,-1,13%,-15%,-10%,-4,24%
COc1cc(CNc2ccc3[nH]c(=O)[nH]c3c2)ccc1OCc1c(F)cccc1Cl,2,?,?,?,7,-15%
Cc1ccc(C)n1-c1nccc(-c2cccs2)n1,5,10%,-23%,-14%,4,7%
Cc1sc2nc(CSc3n[nH]c(N)n3)[nH]c(=O)c2c1C,-3,2%,-12%,-2%,-16,3%[46.1 µM]
O=C(c1n[nH]c2c1CCCC2)N1CCOc2ccc(C(O)C(c3ccccc3)c3ccccc3)cc2C1 (stereo unspecified),.,.,-16%,-15%,.,.
CN1CCC(=O)N([C@H](CSc2ccccc2)c2ccccc2)CC1,18*,.,-6%,-16%,58,.
COc1ccc(-c2nnc(SCC(=O)N3CCCCC3)o2)cc1,12,28%[46.1 µM],-2%,11%,26,?
CCOC(=O)CSc1cc(C)nc2ccc(OC)cc12,-4,5%,i,8%,-24,-4%[46.1 µM]
COc1ccc(/C=N/n2c(N)nc(-c3ccccc3)c2-c2ccccc2)cc1,31*,?,.,-25%,86*,?
SMILES,Cycloheximide cs,LASV entry inh,VACV mCherry inh,VACV Venus inh,Shiga toxin inh,Marburg entry inh
Cc1ccccc1NS(=O)(=O)c1cc(C(=O)NCCC2=CCCCC2)ccc1C,2,?,?,-25%,-18,-45%
CCOC(=O)CCSc1nc(C)c2cc(OC)ccc2n1,51*,-1%,i,-16%,80*,?
CCCCN(CC)CCCNC(=O)c1cn(CC)c2ccc(S(=O)(=O)N3CCc4ccccc4C3)cc2c1=O,-2,?,?,-20%,-13,?
CCC1CN(CCNC(=O)c2cccnc2OC)Cc2cc(OC)ccc2O1 (stereo unspecified),.,.,-13%,-1%,.,.
CCCC(C)C(=O)Nc1ccc2c(c1)OCCO2 (stereo unspecified),50*,0%,.,-13%,86*,25%
COc1ccccc1CCC(=O)Nc1ccc(S(=O)(=O)Nc2nccs2)cc1,.,-16%,-18%,-8%,.,24%
CC(C)NC(=O)C1CCN(Cc2cccc(OCc3ccccc3)c2)CC1,.,.,?,-14%,.,.
Cc1cc(C)n(-c2ccc(C(=O)OC(C)C)cc2)n1,20*,?,i,-11%,15,5%
OC1CCN(Cc2ccc3c(c2)CN(Cc2ccc(Oc4ncccn4)cc2)CCO3)CC1,.,.,i,-16%,.,.
c1ccc(C2=NOC(c3nnc(-c4ccccc4)o3)C2)cc1 (stereo unspecified),.,.,-6%,-3%,.,.
CCN(CC)CCCNc1oc(/C=C/c2ccccc2)nc1C#N,22*,.,.,.,24,.
O=C(NC1CC(=O)N(c2ccccc2)C1)C1CCCC1 (stereo unspecified),.,-1%[46.1 µM],-10%[7.34 µM],-2%[7.34 µM],.,.
CCN(CC)C(=O)CSc1nc2c(sc(=S)n2-c2ccccc2)c(=O)n1Cc1ccco1,-5,?,.,.,-7,9.2µM*
CC(C)(C)NCC(=Cc1ccccc1)C(=O)c1ccccc1,.,7.1µM*,10µM*,?,.,7.9µM*
CN(CCc1ccccc1)C(=O)c1cc(COc2ccc(F)cc2Cl)on1,43*,.,.,.,74*,.
COc1cnc(-c2ccccn2)nc1N(C)c1ccccc1,48*,?,?,?,66*,?
CCOc1ccccc1NC(=O)C(=O)/C=C(\O)c1cc(OC)ccc1OC,-2,?,.,.,-8,-7%
Cc1cccn2cc(-c3ccc(F)cc3)nc12,39*,?,.,.,71*,?
CC(C)(CO)CNC(=O)CCc1nnc(CCCc2ccccc2)o1,22*,.,.,.,36,.
CCN1CC(C)(C)N(C(=O)c2ccccc2)CC1(C)C,.,0%[46.1 µM],i,-8%,.,4%
CCOc1ccc(-c2nnc(N)s2)cc1,25*,-21%,-2%,-19%,142*,24%
COc1cccc(C(=O)NCC2Cc3cccc(-c4ncccn4)c3O2)c1OC (stereo unspecified),.,.,-11%,-1%,.,.
COc1ccc(C2C(=O)N(C3CCCCC3)CC(=O)N2CCc2ccc(C)cc2)cc1OC (stereo unspecified),.,?,-3%,9%,.,.
COc1ccc(C2CC(c3ccc(Br)cc3)=NN2C(=S)Nc2ccccc2)cc1 (stereo unspecified),21*,?,?,-13%,43*,-4%
CCC1(c2ccc(F)cc2)NC(=O)N(CC(=O)Nc2ccc(-c3nc4ccc(C)cc4s3)cc2)C1=O (stereo unspecified),39*,?,?,?,107*,?
O=C(NCCc1cccs1)C1CC(c2ccccc2[N+](=O)[O-])=NO1 (stereo unspecified),16*,.,-10%,-9%,74*,.
Cn1nnnc1SCC(=O)Nc1ccc(Br)cc1Br,.,19%,-12%,-3%,.,7%
COc1ccc(S(=O)(=O)Nc2cccc3ccccc23)cc1,-4,.,.,.,-7,.
CCN1C(=O)/C(=C/c2ccc(C)o2)N(C)C1=S,16*,0%,-17%,-7%,11,6%
COc1ccc(Cl)cc1C(=O)CSc1nnnn1C1CCCC1,-9,-2%,-9%,1%,-14,-18%
